The structures appear in SMILES notation. In all, about 370,000 compounds went through this assay and about 3,100 (0.84%) were called active. This excerpt belongs to a sample that is enriched for actives. Values without a mark were called inactive. Rule as the data show it: active = inhibition above about 9.5%; inactive = the rest.

Results on 24 molecules are retold here after PubChem BioAssay AID720700 (The Scripps Research Institute Molecular Screening Center, 2013).

In the test the target is 1-phosphatidylinositol 4,5-bisphosphate phosphodiesterase gamma-1 (Homo sapiens) (UniProt P19174). The experiment in a line: blockers of human PLCG1 activity – biochemical, fluorescence, purified enzyme, primary screen (AID 720700). The settings on record: purified PLC-gamma1, fluorogenic substrate, at 12.2 µM, active compounds read high.
1-phosphatidylinositol 4,5-bisphosphate phosphodiesterase gamma-1 (Homo sapiens), sequence (P19174 whole entry, looked up): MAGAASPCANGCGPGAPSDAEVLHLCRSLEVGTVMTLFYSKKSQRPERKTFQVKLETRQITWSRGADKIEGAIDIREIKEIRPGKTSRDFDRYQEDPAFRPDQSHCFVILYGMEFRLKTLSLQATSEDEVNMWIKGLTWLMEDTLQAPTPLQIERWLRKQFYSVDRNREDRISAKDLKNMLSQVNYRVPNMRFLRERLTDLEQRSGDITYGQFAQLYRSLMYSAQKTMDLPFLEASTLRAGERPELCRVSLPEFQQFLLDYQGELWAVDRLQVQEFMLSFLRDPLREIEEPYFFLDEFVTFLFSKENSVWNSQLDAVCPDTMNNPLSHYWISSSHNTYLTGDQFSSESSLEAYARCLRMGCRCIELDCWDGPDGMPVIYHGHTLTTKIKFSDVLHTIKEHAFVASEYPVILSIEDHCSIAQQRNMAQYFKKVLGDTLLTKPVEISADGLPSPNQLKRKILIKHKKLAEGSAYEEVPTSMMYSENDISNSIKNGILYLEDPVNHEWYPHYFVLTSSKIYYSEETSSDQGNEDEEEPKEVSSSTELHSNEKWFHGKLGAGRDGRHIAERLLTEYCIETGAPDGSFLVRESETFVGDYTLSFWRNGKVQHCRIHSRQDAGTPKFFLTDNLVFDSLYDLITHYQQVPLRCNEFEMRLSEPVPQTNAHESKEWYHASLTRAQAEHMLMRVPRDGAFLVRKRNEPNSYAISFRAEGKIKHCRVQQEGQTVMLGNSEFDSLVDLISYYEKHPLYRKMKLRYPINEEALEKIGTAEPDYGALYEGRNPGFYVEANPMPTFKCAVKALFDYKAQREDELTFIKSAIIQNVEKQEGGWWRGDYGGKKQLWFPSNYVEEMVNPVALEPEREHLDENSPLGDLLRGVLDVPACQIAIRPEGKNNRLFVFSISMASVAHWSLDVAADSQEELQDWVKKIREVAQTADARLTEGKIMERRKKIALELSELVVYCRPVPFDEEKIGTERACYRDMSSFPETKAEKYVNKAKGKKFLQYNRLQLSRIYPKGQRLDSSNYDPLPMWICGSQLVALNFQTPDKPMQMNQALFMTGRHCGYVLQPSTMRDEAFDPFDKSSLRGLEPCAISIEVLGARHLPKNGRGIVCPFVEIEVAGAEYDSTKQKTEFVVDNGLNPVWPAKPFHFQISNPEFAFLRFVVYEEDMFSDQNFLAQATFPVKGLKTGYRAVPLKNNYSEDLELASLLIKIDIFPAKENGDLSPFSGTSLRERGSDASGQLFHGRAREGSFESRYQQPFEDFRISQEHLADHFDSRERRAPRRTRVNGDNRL
As to `CC1(C)CC(=O)C=C(NCCCN2CCCC2=O)C1`, the inhibition was 1.47%.

For `O=C(CCCCCN1C(=O)C2C3C=CC(C3)C2C1=O)Nc1ccccc1` (centres undefined), the inhibition is 4.2%.

On to `CCOc1ccc(NC(=O)[C@H](C)NC(=O)C2CC(=O)N(c3ccc(OC)cc3)C2)cc1` (some centres undefined), for which the inhibition was 9.63% (active).

`Cc1cc(C)cc(NC(=O)N2CCC(N(C)CCC(C)C)CC2)c1`: the inhibition is 3.12%.

Take `O=S(=O)(NCCCN1CCOCC1)c1ccc(F)c(Cl)c1`: the inhibition was -0.87%.

Turning to `N#Cc1ccc(OC[C@@H](O)CN2CCC(C(O)(c3ccccc3)c3ccccc3)CC2)c(F)c1`, the inhibition was 0.67%.

In the case of `CC(C)CNc1cccc2c1S(=O)(=O)N(Cc1cn(Cc3ccc(Cl)cc3)nn1)Cc1ccccc1O2`, the inhibition is -48.8%.

Take `COc1ccnc(C(=O)N2CCC(Oc3cccnc3)CC2)c1`: the inhibition is 0.2%.

Take `O=C1NC2(CCCCC2)N=C1c1ccccc1`: the inhibition is 10.4% (active).

Consider `CN(CC(=O)NC1CCCCC1)S(=O)(=O)c1ccc(Br)s1`, for which the inhibition was 10.4% (active).

Turning to `COCCNC(=O)C(c1ccc(C)cc1)N(C(=O)CCC(=O)Nc1ccccn1)c1cccc(C)c1` (centres undefined), the inhibition was 5.63%.

`CCOc1ccccc1NC(=O)CCN1CCN(S(=O)(=O)c2ccc(OC)cc2)CC1`: the inhibition is 10.4% (active).

Consider `CCOC(=O)C1CCN(C(=O)c2cccc(S(=O)(=O)N(CC)c3ccccc3)c2)CC1`, for which the inhibition was 1.63%.

Turning to `COC(=O)[C@]12C[C@H](CC(=O)NCc3cccs3)C(=O)N(CCc3ccc(OC)c(OC)c3)C1=C[C@H](C(C)C)O[C@@H]2C1CC1`, the inhibition was 0.22%.

On to `Cc1[nH]c(C)c(S(=O)(=O)N2CCN(c3cccc(C(F)(F)F)c3)CC2)c1C(=O)N1CCCCC1`, for which the inhibition was 0.49%.

In the case of `CCN(CC)Cc1csc2ccc(Br)cc12`, the inhibition was 9.63% (active).

On to `CCc1ccccc1NC(=O)CSc1nnc(-c2cccs2)o1`, for which the inhibition is -2.39%.

For `CC1(C)Cc2nc3sc4c(SCC(=O)NC(c5ccccc5)c5ccccc5)ncnc4c3cc2CO1`, the inhibition is -1.56%.

For the molecule `O=C1NC[C@@H](c2ccccc2)OC(=O)[C@H](Cc2ccc(F)cc2)CC/C=C/C[C@H]1CC(=O)N(CCO)Cc1ccccc1`, the inhibition was -0.18%.

Consider `CCCCNC(=O)C[C@H]1C(=O)N(Cc2ccc(OC)cc2)C2=CCCC[C@@]21C(=O)OCC`, for which the inhibition is 4.39%.

With `Cc1ccc(NS(=O)(=O)c2ccc3c(c2)n(C)c(=O)c(=O)n3C)c(C)c1`, the inhibition was -0.33%.

For the molecule `CCN(CC)C(=O)CC[C@H]1CC[C@]2(CCCN(Cc3ccc(Cl)cc3)C2)O1`, the inhibition is 3.26%.

In the case of `FC(F)(F)c1cnc(Oc2ccccc2-c2nnc(-c3ccc(Cl)cc3)o2)c(Cl)c1`, the inhibition is 12.3% (active).

For the molecule `CC(CCN1CCC(C(O)(c2ccccc2)c2ccccc2)CC1)Oc1ccc(C(F)(F)F)cc1` (centres undefined), the inhibition was 6.64%.

A word on the inhibition: it is the change of the read-out against control, counted positive when it falls.
